# Tested on: ATM
# Design: species or system human, MV4-11 + K-562 + COLO205 + SK-N-BE2 + OVCAR-8
# Details: read-out: apparent Kd; compound concentrations:100 nM and 1000 nM (sheet 'Samples'); n = 1
row,SMILES,potency estimated from few doses [nM]
1,NCCNS(=O)(=O)c1ccc(-c2ccnc3[nH]ccc23)cc1 [GSK977617A],295
2,O=C1NC(=O)C(N2CCc3ccccc32)=C1c1ccccc1Cl [SB-373598],39.1
3,Cl.Cl.NCC(C(=O)Nc1cc(Br)c(-c2ccnc3[nH]ccc23)s1)c1ccccc1.NCC(C(=O)Nc1cc(Br)c(-c2ccnc3[nH]ccc23)s1)c1ccccc1 (stereo not drawn) [GSK1269851A],275
4,CN1C[C@@H]2Cn3c(c(C4=C(c5cn(C)c6ccccc56)C(=O)NC4=O)c4ccccc43)C[C@H]2C1.Cl [RO0320234-001],29.7
5,Cc1ccc2c(-c3ccncc3)c(-c3ccc(F)cc3)nn2c1.Cl [GW461484A],262

# Tested on: ATR
# Design: species or system human, MV4-11 + K-562 + COLO205 + SK-N-BE2 + OVCAR-8
# Details: read-out: apparent Kd; compound concentrations:100 nM and 1000 nM (sheet 'Samples'); n = 1
row,SMILES,potency estimated from few doses [nM]
1,O=C1NC(=O)C(N2CCc3ccccc32)=C1c1ccccc1Cl [SB-373598],605
2,Cl.Cl.NCC(C(=O)Nc1cc(Br)c(-c2ccnc3[nH]ccc23)s1)c1ccccc1.NCC(C(=O)Nc1cc(Br)c(-c2ccnc3[nH]ccc23)s1)c1ccccc1 (stereo not drawn) [GSK1269851A],889
3,CN1C[C@@H]2Cn3c(c(C4=C(c5cn(C)c6ccccc56)C(=O)NC4=O)c4ccccc43)C[C@H]2C1.Cl [RO0320234-001],438
4,Cc1ccc2c(-c3ccncc3)c(-c3ccc(F)cc3)nn2c1.Cl [GW461484A],838

# Tested on: AURKA
# Design: species or system human, MV4-11 + K-562 + COLO205 + SK-N-BE2 + OVCAR-8
# Details: read-out: apparent Kd; compound concentrations:100 nM and 1000 nM (sheet 'Samples'); n = 1
row,SMILES,potency estimated from few doses [nM]
1,O=C1NC(=O)C(N2CCc3ccccc32)=C1c1ccccc1Cl [SB-373598],295
2,Cl.Cl.NCC(C(=O)Nc1cc(Br)c(-c2ccnc3[nH]ccc23)s1)c1ccccc1.NCC(C(=O)Nc1cc(Br)c(-c2ccnc3[nH]ccc23)s1)c1ccccc1 (stereo not drawn) [GSK1269851A],768
3,CC(C)N1CCC(n2cnc(-c3ccc(F)cc3)c2-c2ccnc(N)n2)CC1 [SB-223132],931
4,CNC(=O)c1ccccc1Nc1nc(Nc2ccc(N3CCOCC3)cc2)ncc1Cl.Cl [GSK1576028A],11
5,CN1C[C@@H]2Cn3c(c(C4=C(c5cn(C)c6ccccc56)C(=O)NC4=O)c4ccccc43)C[C@H]2C1.Cl [RO0320234-001],368

# Tested on: AURKB
# Design: species or system human, MV4-11 + K-562 + COLO205 + SK-N-BE2 + OVCAR-8
# Details: read-out: apparent Kd; compound concentrations:100 nM and 1000 nM (sheet 'Samples'); n = 1
row,SMILES,potency estimated from few doses [nM]
1,O=C1NC(=O)C(N2CCc3ccccc32)=C1c1ccccc1Cl [SB-373598],466
2,CNC(=O)c1ccccc1Nc1nc(Nc2ccc(N3CCOCC3)cc2)ncc1Cl.Cl [GSK1576028A],55
3,CN1C[C@@H]2Cn3c(c(C4=C(c5cn(C)c6ccccc56)C(=O)NC4=O)c4ccccc43)C[C@H]2C1.Cl [RO0320234-001],444

# Tested on: AXL
# Design: species or system human, MV4-11 + K-562 + COLO205 + SK-N-BE2 + OVCAR-8
# Details: read-out: apparent Kd; compound concentrations:100 nM and 1000 nM (sheet 'Samples'); n = 1
row,SMILES,potency estimated from few doses [nM]
1,NCCNS(=O)(=O)c1ccc(-c2ccnc3[nH]ccc23)cc1 [GSK977617A],1330
2,O=C1NC(=O)C(N2CCc3ccccc32)=C1c1ccccc1Cl [SB-373598],775
3,Cl.Cl.NCC(C(=O)Nc1cc(Br)c(-c2ccnc3[nH]ccc23)s1)c1ccccc1.NCC(C(=O)Nc1cc(Br)c(-c2ccnc3[nH]ccc23)s1)c1ccccc1 (stereo not drawn) [GSK1269851A],1610
4,CNC(=O)c1ccccc1Nc1nc(Nc2ccc(N3CCOCC3)cc2)ncc1Cl.Cl [GSK1576028A],732
5,CN1C[C@@H]2Cn3c(c(C4=C(c5cn(C)c6ccccc56)C(=O)NC4=O)c4ccccc43)C[C@H]2C1.Cl [RO0320234-001],1340

# Tested on: BCR
# Design: species or system human, MV4-11 + K-562 + COLO205 + SK-N-BE2 + OVCAR-8
# Details: read-out: apparent Kd; compound concentrations:100 nM and 1000 nM (sheet 'Samples'); n = 1
row,SMILES,potency estimated from few doses [nM]
1,NCCNS(=O)(=O)c1ccc(-c2ccnc3[nH]ccc23)cc1 [GSK977617A],244
2,O=C1NC(=O)C(N2CCc3ccccc32)=C1c1ccccc1Cl [SB-373598],243
3,Cl.Cl.NCC(C(=O)Nc1cc(Br)c(-c2ccnc3[nH]ccc23)s1)c1ccccc1.NCC(C(=O)Nc1cc(Br)c(-c2ccnc3[nH]ccc23)s1)c1ccccc1 (stereo not drawn) [GSK1269851A],90.4
4,CC(C)N1CCC(n2cnc(-c3ccc(F)cc3)c2-c2ccnc(N)n2)CC1 [SB-223132],660
5,CNC(=O)c1ccccc1Nc1nc(Nc2ccc(N3CCOCC3)cc2)ncc1Cl.Cl [GSK1576028A],781
6,CN1C[C@@H]2Cn3c(c(C4=C(c5cn(C)c6ccccc56)C(=O)NC4=O)c4ccccc43)C[C@H]2C1.Cl [RO0320234-001],57.1
7,Cc1ccc2c(-c3ccncc3)c(-c3ccc(F)cc3)nn2c1.Cl [GW461484A],545

# Tested on: BMP2K
# Design: species or system human, MV4-11 + K-562 + COLO205 + SK-N-BE2 + OVCAR-8
# Details: read-out: apparent Kd; compound concentrations:100 nM and 1000 nM (sheet 'Samples'); n = 1
row,SMILES,potency estimated from few doses [nM]
1,NCCNS(=O)(=O)c1ccc(-c2ccnc3[nH]ccc23)cc1 [GSK977617A],817
2,O=C1NC(=O)C(N2CCc3ccccc32)=C1c1ccccc1Cl [SB-373598],478
3,Cl.Cl.NCC(C(=O)Nc1cc(Br)c(-c2ccnc3[nH]ccc23)s1)c1ccccc1.NCC(C(=O)Nc1cc(Br)c(-c2ccnc3[nH]ccc23)s1)c1ccccc1 (stereo not drawn) [GSK1269851A],126
4,CC(C)N1CCC(n2cnc(-c3ccc(F)cc3)c2-c2ccnc(N)n2)CC1 [SB-223132],531
5,CNC(=O)c1ccccc1Nc1nc(Nc2ccc(N3CCOCC3)cc2)ncc1Cl.Cl [GSK1576028A],1140
6,CN1C[C@@H]2Cn3c(c(C4=C(c5cn(C)c6ccccc56)C(=O)NC4=O)c4ccccc43)C[C@H]2C1.Cl [RO0320234-001],933
7,Cc1ccc2c(-c3ccncc3)c(-c3ccc(F)cc3)nn2c1.Cl [GW461484A],1900

# From article PMC11062922 (Nature Chemical Biology, 2023)
